Measurements: PubChem BioAssay AID463173 (ICCB-Longwood Screening Facility, Harvard Medical School, 2010)
Among all 52,000 compounds or so, about 4,300 (8.3%) were called active. For the sample, actives were picked, then their nearest neighbours and some compounds at random. A number with no mark means an inactive call. Rule as the data show it: active = survival mostly below about 52% (no sharp cut-off); inactive = mostly above about 56%.

Test system: DeltatarO mutant
Assay: growth inhibition of S. aureus wild type versus tarO mutant, primary screen, teichoic acid synthesis inhibitors, RN4220, OD600 (AID 463173)
Conditions: OD600, 18 h, active compounds read low, screened at 18.75 µg/mL (by protocol)

| SMILES | survival |
| --- | --- |
| COC(=O)c1ccc(C(=O)OC)c(NC(C)=O)c1 | 73% |
| CN1CCN(C(=O)C(=O)Nc2c3c(nn2-c2ccc(Cl)cc2)CSC3)CC1 | 72% |
| CC(C)(C)c1ccc(C(=O)Nc2nc3nc(-c4ccccc4)cc(=O)n3[nH]2)cc1 | 94% |
| CCCCCn1c(NCc2ccccc2OC)nc2ccccc21 | -1% (active) |
| CCCc1nnc(NC(=O)c2nc(S(=O)(=O)Cc3ccc(C)cc3)ncc2Cl)s1 | 47% |
| COc1ccc(OC)c(NC(=O)c2cc(=O)c3c(C)cc(C)cc3o2)c1 | 42% (active) |
| CCOc1cc(/C=C(\C#N)C(=O)Nc2ccc(C)cc2)ccc1OCc1cc(=O)n2nc(CC)sc2n1 | 68% |
| COc1ccc(-n2ncc(C(=O)NCCN3CCOCC3)c2C2CCN(C(=O)OC(C)(C)C)CC2)cc1 | 119% |
| O=C(Nc1ccc2c(c1)oc1ccccc12)c1cccs1 | 69% |
| COc1ccc(NS(=O)(=O)c2ccc(N3CCCCS3(=O)=O)cc2)cc1Cl | 71% |
| CCc1cc(=O)oc2c(C)c3c(cc12)CN(CCc1ccccc1OC)CO3 | 51% |
| Cc1ccc2onc(CNC(=O)Nc3cc(F)ccc3F)c2c1 | 49% |
| Cc1ccc(COC(=O)c2ccc(-c3nnn(Cc4ccc(C)cc4)n3)cc2)cc1 | 69% |
| CC(=O)c1cccc(S(=O)(=O)NCCc2csc3nc(-c4ccc(F)cc4)nn23)c1 | 88% |
| Cc1ccc(NC(=O)c2cc(C)nc3c2c(C)nn3-c2cccc(Cl)c2C)c(C)c1 | -5% (active) |
| Cc1ccc(Cl)cc1N1CCN(c2ncnc3onc(-c4ccc(F)cc4)c23)CC1 | 97% |
| CCOC(=O)C1=CN(O)/C(=C\N=O)C=C1 | 78% |
| CC(C)Cn1c(-c2ccc(S(=O)(=O)N3CCCC3)cc2)csc1=Nc1ccccc1 | 58% |
| CCCCOc1ccc(CNC(=O)CCCN2C(=O)CSc3c2c(C)nn3-c2ccccc2)cc1 | 72% |
| O=[N+]([O-])c1cc(-c2nc(-c3ccccc3)no2)ccc1NCCc1ccccc1 | 58% |
| CN1CCN(C2=NC(=O)/C(=C\C=C/c3ccccc3)S2)CC1 | 79% |
| CCOC(=O)c1ccccc1NC(=O)CSc1ncc2c(n1)-c1ccccc1N(CC)S2(=O)=O | 83% |
| O=C(CC(c1ccccc1)c1ccccc1)N1CCN(c2ccccn2)CC1 | 72% |
| COc1ccc(-c2nc3ccccc3o2)cc1NC(=O)CSc1ccc(Cl)cc1 | 72% |
| COc1cc(C(CC(=O)Nc2ncccc2C)N2Cc3ccccc3C2=O)cc(OC)c1OC (stereo not given) | 79% |

| SMILES | survival |
| --- | --- |
| O=C(CSc1nccn1Cc1ccccc1)NC1CCCC1 | 69% |
| CCCSc1nnc2c(n1)OC(c1cccs1)Nc1ccc(Br)cc1-2 (stereo not given) | 30% (active) |
| Cc1cccc(-c2cc(NC(=O)COc3ccccc3F)n(-c3ccccc3)n2)c1 | 86% |
| Cc1ccc(NC(=O)c2ccco2)c(OCc2cc(=O)n3cc(C)sc3n2)c1 | 102% |
| Cc1ccc(-c2nsc(NC(=O)c3oc4cc(C)c(Cl)cc4c3C)n2)cc1 | 74% |
| COc1ccc(NC(=O)CCCN2C(=O)C(c3ccccc3)Oc3cccnc32)c(OC)c1 (stereo not given) | 81% |
| CCN1CCN(c2ncc3c(n2)CCN(Cc2cc(Br)cs2)C3)CC1 | 6% (active) |
| COc1ccc(-c2nn(-c3ccccc3)cc2C(=O)Nc2ccccc2OC)cc1 | -2% (active) |
| CCCSc1nnc2c(n1)OC(CC)N(C(C)=O)c1ccccc1-2 (stereo not given) | 62% |
| CC(=O)c1cccc(NC(=O)Cn2c(SCC(=O)Nc3ccc(F)cc3)nc3ccccc32)c1 | 20% (active) |
| Cc1ccccc1NC(=O)CSc1nc2nccnc2c(=O)n1CCc1c[nH]c2ccccc12 | 40% (active) |
| Cc1cccc(-c2nc3c(cnn3-c3ccccc3)c(=O)n2-c2ccc(Cl)cc2)c1 | 56% |
| Cc1ccc(-c2ccc(C#N)c(=O)n2CC(=O)N2CCNC(=O)C2(C)C)cc1 | 88% |
| Cc1ccc(NC(=O)C2CCN(c3nc4ccccc4nc3C(F)(F)F)CC2)cc1F | 46% (active) |
| CCCCS(=O)(=O)c1oc(-c2ccc(F)cc2)nc1S(=O)(=O)c1ccccc1 | 4% (active) |
| COC(=O)c1ccc2c(=O)n(CCCCCC(=O)NCc3ccc(OC)cc3)c(=O)[nH]c2c1 | 71% |
| CN(c1ccccc1)S(=O)(=O)c1nnc(NC(=O)C2CCCCC2)s1 | 65% |
| CCOC(=O)Cc1nnc2c(Nc3cc(C)ccc3C)nc3nonc3n12 | 101% |
| Cc1ccccc1-c1noc(C(C)NC(=O)c2ccco2)n1 (stereo not given) | 79% |
| CCOC(=O)c1ccc(NC(=O)c2ccc3c(c2)CCN3S(=O)(=O)c2ccc(Cl)cc2)cc1 | 64% |
| COc1ccc(-c2nnn(CC(=O)Nc3sc4c(c3C#N)CCCC4)n2)cc1 | 98% |
| COC(=O)c1ccc(C(=O)OC)c(NC(=O)c2c(-c3ccccc3)noc2C)c1 | 147% |
| COc1ccc(Nc2oc(/C=C/c3ccc(OC)c(OC)c3)nc2C#N)cc1 | 73% |
| COc1ccc(CNC(=O)c2cccn2-c2nnc(N3CCCCC3)s2)c(OC)c1 | 0% (active) |
| CC(=O)c1ccc(NC(=O)c2nc(-c3ccccc3)n(-c3ccc(Cl)cc3)n2)cc1 | 49% (active) |

| SMILES | survival |
| --- | --- |
| CCCc1ncc(C(O)c2ccccc2OC)n1C (stereo not given) | 85% |
| CCOC(=O)c1c(-c2ccccc2)csc1NC(=O)c1nc(S(=O)(=O)CC)ncc1Cl | 11% (active) |
| COc1cc(S(=O)(=O)N2CCN(c3ccccc3F)CC2)c(OC)cc1Cl | 87% |
| Cc1ccc(Cl)cc1NC(=O)c1ccc2nc(CCc3ccccc3)oc2c1 | 69% |
| CN(C)c1ccc(CNC(=O)CCCn2ccc3cc(S(=O)(=O)N4CCCC4)ccc32)cc1 | 8% (active) |
| CCOc1cc(C2Nc3ccccc3-c3nnc(SCc4ccccc4)nc3O2)ccc1OC (stereo not given) | 45% (active) |
| Cc1ccc(-c2nc3ccccn3c2Nc2ccc3c(c2)OCCO3)s1 | 79% |
| CCOc1cc(Cl)c(S(=O)(=O)n2ccnc2)cc1Cl | 73% |
| CN1C(=O)N(C)C2(CC1(C)C)CC(C)(C)N(C)C(=O)N2C | 102% |
| CCN(C(=O)c1cn(CC)c(=O)c2cc(OC)c(OC)cc12)c1ccc(C)c(C)c1 | 169% |
| CC(C)N(Cc1ccccc1)C(=O)CCS(=O)(=O)c1cc2c(cc1Cl)NC(=O)CO2 | 103% |
| Cc1ccc(S(=O)(=O)c2cn(CC(=O)Nc3ccc(C)c(Cl)c3)c3ccc(C)cc3c2=O)cc1 | 96% |
| CC(C)c1nn2c(=O)cc(COC(=O)C3CCCCC3)nc2s1 | 94% |
| O=C(CNCC1CCCO1)NCc1ccco1 (stereo not given) | 97% |
| CCCOc1ccc(NC(=O)CC2C(=O)N(c3ccc(F)cc3)C(=O)N2CC(C)C)cc1 (stereo not given) | 64% |
| CCN(CC)c1ccc(C(=O)N2CCC(c3ccncc3)CC2)cc1 | 88% |
| O=C(CN1CCCN(Cc2ccccc2Cl)S1(=O)=O)NCc1ccccc1 | 94% |
| COc1ccc(-n2cc(-c3ccc4c(c3)OCO4)n(CC(=O)Nc3cc(Cl)ccc3C)c2=O)cc1 | 73% |
| O=C(Nc1ccc(Cl)cc1)c1cc2nc(-c3ccc4c(c3)OCO4)cc(C(F)(F)F)n2n1 | 83% |
| Cc1ccc(CO)cc1Nc1ncnc2onc(-c3ccc(F)cc3)c12 | 46% (active) |
| O=C(c1ccc2c(c1)N(Cc1ccccc1)C(=O)c1ccccc1S2(=O)=O)N1CCCCCC1 | 70% |
| COc1cc2ncc3c(-c4ccccc4)nn(-c4ccc(C)cc4)c3c2cc1OC | 47% (active) |
| Cc1cccc(C)c1NC(=O)c1oc2c(c1C)-c1nn(Cc3ccccc3)cc1CC2 | 23% (active) |
| CCn1c(CNC(=O)c2ccccc2)n[nH]c1=S | 86% |
| COc1ccc(NC(=O)CCc2c(C)nn(-c3ccc(N4CCCCC4)nn3)c2C)cc1Cl | 87% |

| SMILES | survival |
| --- | --- |
| Cc1ccc(-c2nc(C(=O)NCc3ccc(Cl)cc3)c3n2CCCCC3)cc1 | 56% |
| Cc1ccccc1CNC(=O)c1cc2cc(S(=O)(=O)N3CCCCC3)ccc2n1C | 102% |
| O=C(Nc1ccc2nc(SCC(=O)N3CCCC3)sc2c1)c1cccc(Cl)c1 | 52% |
| COc1ccc(-n2c(SCc3ccccc3F)nc3c([nH]c4ccccc43)c2=O)cc1OC | 68% |
| COc1ccc(NC(=O)CSc2nc3ccccc3nc2N2CCOCC2)c(OC)c1 | 76% |
| CC1CCc2c(sc(NC(=O)c3ccccc3)c2C(=O)Nc2ccccc2)C1 (stereo not given) | 42% (active) |
| O=C(OCc1ccccc1Cl)c1ccc(-c2nnn(Cc3ccccc3)n2)cc1 | 52% |
| CCOC(=O)C1=C(C)NC(=O)NC1C1CC=CCC1 (stereo not given) | 111% |
| COc1ccc(N2CCN(S(=O)(=O)CCNC(=O)c3ccc(OC(C)C)cc3)CC2)cc1 | 78% |
| CC(=O)c1nnn(-c2ccc(C)cc2Cl)c1C | 65% |
| CC1CCN(C(=O)c2c(NC(=O)c3ccccc3Cl)sc3c2CCC(C(C)(C)C)C3)CC1 (stereo not given) | 10% (active) |
| CCc1ccccc1NC(=O)Cn1c(=O)n(Cc2ccc(OC)cc2)c(=O)c2oc3ccccc3c21 | 70% |
| CCN(CC)S(=O)(=O)c1ccc2nc(NC(=O)c3ccccc3OC)sc2c1 | 89% |
| COc1ccc2nc(NC(=O)c3cc(=O)c4cc(C)cc(C)c4o3)sc2c1 | 69% |
| CCOC(=O)c1c(NC(=O)c2cc3ccccc3c(=O)o2)sc2c1CCC(C)C2 (stereo not given) | 129% |
| CCSc1ncc(Cl)c(C(=O)Nc2ccc(S(=O)(=O)N(C)c3ccccc3)cc2)n1 | 71% |
| COc1ccc(Cn2c(CO)cnc2SCc2ccccc2)cc1 | 89% |
| Cc1cc(N2CCC(C)CC2)nc2ccc(NC(=O)CCC(=O)N3CCN(c4ccccc4F)CC3)cc12 | 52% |
| Cc1cc(C)c(NC(=O)C(=O)NCCc2csc(-c3ccc(F)cc3)n2)c(C)c1 | 67% |
| Cc1ccc2nc(Cl)c3cc(C(=O)NCCCN4CCC(C)CC4)sc3c2c1 | 125% |
| CCc1ccc(-n2nc(CO)c(C(=O)NC(C)c3ccc(Cl)cc3)n2)cc1 (stereo not given) | 58% |
| Cc1ccc2sc(N(CCCN(C)C)C(=O)c3ccco3)nc2c1C | 128% |
| O=C1c2[nH]nc(-c3ccccc3)c2C(c2ccccc2)N1c1cccc(C(F)(F)F)c1 (stereo not given) | 20% (active) |
| CN(C)CCN(Cc1ccccc1)S(=O)(=O)c1ccc2[nH]c(=O)ccc2c1 | 95% |
| CCn1c(C(=O)NCc2cc(Br)ccc2OC)cc2oc3ccccc3c21 | 67% |
